Laboratory results from PubChem BioAssay (Tox21).
Records with an inconclusive call do not appear. Values without a mark were called inactive. The source made the active and inactive calls. Calls follow the shape of the dose curve; as a rule, active = well fitted inhibition curve with a large enough effect in the repeat runs; inconclusive = weak or mixed curves; inactive = no such curve, though single readings can be large or run the other way.

biological target: Cytochrome P450 2C19 (Homo sapiens) (UniProt P33261); assay: Cytochrome P450 Family 2 Subfamily C Member 19 (CYP2C19) small molecule antagonists: luciferase reporter qHTS assay (AID 1671197); conditions: P450-Glo CYP2C19 enzyme, luciferin luminescence, 1 h; series mostly up to 52.9 µM; activity change, negative = inhibition: at the top concentration; also: nearly all actives have a fitted effect of over 65% in size
Description: National Center for Advancing Translational Sciences [NCATS]
U.S. Environmental Protection Agency [EPA]
National Institutes of Environmental Health Sciences [NIEHS]
National Toxicology Program [NTP]
U.S. Food and Drug Administration [FDA]
Cytochrome P450 (CYP) enzymes are membrane-bound hemeproteins that play a key role in metabolism of drugs and xenobiotics. Evaluation of the effect of chemicals on CYP isozymes is useful to minimize the adverse drug reactions and toxicities in drug development process. Tox21 chemicals were tested for their effect on CYP enzyme activities by using P450-Glo (TM) screening systems (Promega Corporation, Madison, WI). These systems provide a luminescent method containing proluciferin substrates and are converted to luciferin products by CYP isozymes. The luciferin products formed are detected with a luciferin detection reagent, and the amount of light produced is proportional to CYP activity. P450-Glo (TM) CYP2C19 screening system (Catalog. No. V9880) was used to detect the compounds that interfere in CYP2C19 activity. The positive control compound used for CYP2C19 assay is ketoconazole (Sigma-Aldrich, St. Louis, MO).
Tox21 Assay Protocol Summary:
Two ul of enzyme-substrate mix was dispensed into medium binding white/solid 1536-well plates (Greiner Bio-One North America Inc., Monroe, NC) using a BioRaptr Flying Reagent Dispenser (FRD, Beckman Coulter, Brea, CA). Compounds dissolved in DMSO and positive control (ketoconazole) were transferred to the assay plates at 23 nl using a Pintool station (Wako, San Diego, CA). The assay plates were incubated at room temperature for 10 min. Then 2 ul of NADPH regeneration solution was added to each well of the assay plates using an FRD and incubated at 37C for 1 h. The reaction was stopped by adding 4 ul of detection reagent using an FRD and after 20 min incubation at room temperature the luminescence signal was measured using a ViewLux plate reader (Perkin Elmer, Shelton, CT). Data were expressed as relative luminescence units.
% is scaled to controls: 0 for no effect and ±100 for the full control effect; potency is read from the fitted curve at half-maximal effect.

Chain of Cytochrome P450 2C19 (Homo sapiens) (P33261 whole entry, looked up): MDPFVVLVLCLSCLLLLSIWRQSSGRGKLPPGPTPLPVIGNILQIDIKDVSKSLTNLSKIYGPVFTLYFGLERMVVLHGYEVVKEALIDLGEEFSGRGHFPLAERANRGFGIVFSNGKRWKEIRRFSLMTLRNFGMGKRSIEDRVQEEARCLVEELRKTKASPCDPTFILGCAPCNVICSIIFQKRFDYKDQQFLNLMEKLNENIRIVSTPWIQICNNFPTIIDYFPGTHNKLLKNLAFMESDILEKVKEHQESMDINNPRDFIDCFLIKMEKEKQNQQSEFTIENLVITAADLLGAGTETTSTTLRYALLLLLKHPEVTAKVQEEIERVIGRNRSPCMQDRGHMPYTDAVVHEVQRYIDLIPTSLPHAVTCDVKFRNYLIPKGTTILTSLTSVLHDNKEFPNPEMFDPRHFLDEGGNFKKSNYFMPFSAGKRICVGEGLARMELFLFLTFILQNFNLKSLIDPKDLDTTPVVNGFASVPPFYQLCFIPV

SMILES | activity change, negative = inhibition | Potency
CC(=O)c1ccccc1[N+](=O)[O-] | -12% [at 115 µM] | 
C=CCCC(=O)O | 2.05% [at 115 µM] | 
C[N+](C)(C)CCCCCCCCCC[N+](C)(C)C | -2.06% | 
C=CN1CCCCCC1=O | -6.32% [at 115 µM] | 
CCCOC(=O)CC | -15.6% [at 115 µM] | 
CCCCS(=O)(=O)N[C@@H](Cc1ccc(OCCCCC2CCNCC2)cc1)C(=O)O | -4.22% | 
OCCc1ccccn1 | 10.9% [at 115 µM] | 
CC(COc1ccccc1)NN (stereo not given) | -7.62% | 
Cc1ccc(-c2ncc(Cl)cc2-c2ccc(S(C)(=O)=O)cc2)cn1 | -19.1% | 
CC(C)C(=O)OC(=O)C(C)C | 31% [at 115 µM] | 
CC(=O)NC(=O)c1ccccc1O | 2.66% | 
CC[N+](C)(CC)CCOC(=O)C1c2ccccc2Oc2ccccc21 | -20.5% | 
Cc1nc2ccc(CN(C)c3ccc(C(=O)N[C@@H](CCC(=O)O)C(=O)O)s3)cc2c(=O)[nH]1 | 13.3% | 
CC1(C)[C@@H]2CC[C@@]1(C)[C@H](O)C2 | -20.4% [at 115 µM] | 
CCCCCCCCN1CCCC1=O |  | 10 µM (active)
CCOC(=O)COc1cc(-n2ncc(C(F)(F)F)c(C)c2=O)c(F)cc1Cl |  | 35.6 µM (active)
CC1=C(C/C=C(\C)CCC[C@H](C)CCC[C@H](C)CCCC(C)C)C(=O)c2ccccc2C1=O | -1.31% | 
CCCCCC(C)N (stereo not given) | -6.5% | 
COc1ccnc(CS(=O)c2nc3cc(OC(F)F)ccc3[nH]2)c1OC (stereo not given) |  | 8.99 µM (active)
Cc1onc(-c2c(Cl)cccc2Cl)c1C(=O)Cl |  | 21.9 µM (active)

SMILES | activity change, negative = inhibition | Potency
O=[N+]([O-])c1cncn1CCN1CCOCC1 | 0.681% | 
CC(CO)(CO)[N+](=O)[O-] | -3.64% [at 115 µM] | 
CC(=O)OCC(=O)[C@@]1(O)[C@H](C)C[C@H]2[C@@H]3CCC4=CC(=O)C=C[C@]4(C)[C@@]3(F)[C@@H](O)C[C@@]21C | 14.8% | 
CCN1CCOCC1 |  | 22 µM (active)
NS(=O)(=O)Cc1noc2ccccc12 | -3.6% | 
NC(=O)N[C@@H](CCC(=O)O)C(=O)O | -0.41% | 
O=C(O)CC(C(=O)O)S(=O)(=O)O (stereo not given) |  | 8.94 µM (active)
C[N+]1(CC2COC(c3ccccc3)(c3ccccc3)O2)CCCCC1 (stereo not given) | 10.2% [at 23.6 µM] | 
CC(=O)N1C[C@H](O)C[C@H]1C(=O)O | 11.5% | 
CO[C@@]1(NC(=O)CSC[C@@H](N)C(=O)O)C(=O)N2C(C(=O)O)=C(CSc3nnnn3C)CS[C@@H]21 | -9.96% | 
OCCCCCO | -19.8% [at 115 µM] | 
CCOC(=O)C(=O)CCCCCCl |  | 17.4 µM (active)
CC(=O)Oc1cccc(C)c1 | -5.94% | 
C[C@@H]1CCC[C@H](C)N1 | 31.4% | 
O=S(=O)(O)c1cccc(S(=O)(=O)O)c1 | -21.1% [at 115 µM] | 
CCCCCCCC1CCCC1=O (stereo not given) |  | 39.9 µM (active)
C[C@@H]1C[C@H]2[C@@H]3C[C@H](F)C4=CC(=O)C(Cl)=C[C@]4(C)[C@@]3(F)[C@@H](O)C[C@]2(C)[C@@]1(O)C(=O)CO |  | 8.71 µM (active)
C=C(C)C(=O)OCC1CCCO1 (stereo not given) | 6.13% [at 115 µM] | 
C[N+]1(C)[C@@H]2CC(OC(=O)[C@H](CO)c3ccccc3)C[C@H]1[C@@H]1O[C@@H]12 (stereo not given in full) | 9.48% | 
CN1CC(=O)N/C1=N/C(=O)Nc1cccc(Cl)c1 | -10.6% | 
